According to PubChem BioAssay (Tox21):
Results filed as inconclusive are left out. Activity calls are given as the source filed them. Unless noted, calls come from the whole dose curve; as a rule, active = well fitted curve in the direction sought with a large enough effect in the repeat runs; inconclusive = weak or mixed curves; inactive = no such curve, though single readings can be large; an effect the other way counts as inactive or inconclusive.

Key:
[1] = target: Retinoic acid receptor RXR-alpha (Homo sapiens) (UniProt P19793); assay: qHTS assay to identify small molecule agonists of the RXR signaling pathway (AID 1159527; calls by dose curve; note: nearly all actives have a fitted effect of over 35% in size)
Summary of the method: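 GeneBLAzer RXR-alpha-UAS-bla HEK 293T cells in 2% charcoal-stripped FBS medium were exposed to compounds for 16 hr at 37 C in agonist mode. Beta-lactamase reporter read as 460/530 nm FRET ratio after 2 hr substrate loading.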

[2] = qHTS assay to identify small molecule agonists of the RXR signaling pathway - cell viability counter screen (AID 1159529); note: series mostly up to about 77 µM; nearly all actives have a fitted effect of over 50% in size
Summary of the method: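 RXR-alpha-UAS-bla HEK 293T cells in medium with 2% charcoal-stripped FBS were pre-incubated 5 hr, then compound-treated 16 hr at 37 C. Viability was read by CellTiter-Glo luminescence in the same wells as the beta-lactamase assay, with tetraoctyl ammonium bromide as positive control.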

[3] = qHTS assay to identify small molecule antagonists of the estrogen related receptor (ERR) signaling pathway from Tox21 library - cell viability counter screen (AID 1224834); note: nearly all actives have a fitted effect of over 30% in size
Summary of the method: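 Fluorescence from CellTiter-Fluor gives the viability read-out, taken 30 min after reagent addition. Before that, ERR cells seeded 6 h earlier were incubated with compounds for 17.5 h at 37 C.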

[4] = qHTS assay to identify small molecule agonists of the constitutive androstane receptor (CAR) signaling pathway - cell viability counter screen (AID 1224836); note: series mostly up to about 92 µM; nearly all actives have a fitted effect of over 45% in size
Summary of the method: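 HepG2 cells stably carrying hCAR and a CYP2B6-2.2kb reporter; 15-concentration compounds plus PK11195 (final 0.75 uM), 23 hr at 37 C/5% CO2. Viability read by CellTiter-Fluor fluorescence.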

[5] = qHTS assay to identify small molecule antagonists of the constitutive androstane receptor (CAR) signaling pathway - cell viability counter screen (AID 1224837); note: series mostly up to about 92 µM; nearly all actives have a fitted effect of over 45% in size
Summary of the method: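 HepG2-CYP2B6-hCAR cells, 2500/well, 4 hr pre-incubation; compound titration, 15 conc.; CITCO 50 nM final; 23 hr, 37 C/5% CO2; CellTiter-Fluor, fluorescence intensity.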

[6] = target: Nuclear receptor subfamily 1 group I member 3 (Homo sapiens) (UniProt Q14994); assay: qHTS assay to identify small molecule antagonists of the constitutive androstane receptor (CAR) signaling pathway (AID 1224838);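 note: HepG2 cells stably expressing hCAR with CYP2B6 luciferase reporter stimulated by CITCO; nearly all actives have a fitted effect of over 40% in size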
Summary of the method: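 HepG2-CYP2B6-hCAR cells; 4 h pre-incubation; cpd (15 conc) + CITCO 50 nM final; 24 h, 37 C/5% CO2; ONE-Glo, luminescence.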

[7] = target: Nuclear receptor subfamily 1 group I member 3 (Homo sapiens) (UniProt Q14994); assay: qHTS assay to identify small molecule agonists of the constitutive androstane receptor (CAR) signaling pathway (AID 1224839);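 note: HepG2 cells stably carrying human CAR and a CYP2B6 luciferase reporter; series mostly up to about 92 µM; nearly all actives have a fitted effect of over 15% in size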
Summary of the method: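 HepG2 cells stably co-transfected with hCAR and a CYP2B6-2.2kb luciferase reporter; compounds at 15 concentrations with 0.75 uM PK11195 present. After 24 hr at 37 C, luciferase read by ONE-Glo luminescence.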

[8] = qHTS assay to identify small molecule antagonists of the estrogen related receptor signaling pathway with the pleiotropic PPARgamma coactivator (PGC) from Tox21 10K library - cell viability counter screen (AID 1224840; active = well fitted cell-killing curve with a large enough effect in the repeat runs, not every such curve was filed as active; note: nearly all actives have a fitted effect of over 40% in size)
Summary of the method: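 PGC/ERR cells, 2,000/well; 6 h pre-incubation 37 C/5% CO2; cpd in DMSO via pin tool; 17.5 h 37 C; CellTiter-Fluor, 30 min; fluorescence.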

[9] = qHTS assay to identify small molecule antagonists of the estrogen related receptor signaling pathway with the pleiotropic PPARgamma coactivator (PGC) from Tox21 10K library (AID 1224841; call rule not given here; note: series mostly up to about 92 µM; actives are mostly falling curves and most rising ones were filed inactive; nearly all actives have a fitted effect of over 50% in size)
Summary of the method: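 PGC/ERR cell line, 2,000 cells/well; 6 h pre-incubation 37 C/5% CO2; compounds (DMSO) pinned in; 18 h, 37 C; One-Glo, 30 min RT; luminescence.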

[10] = qHTS assay to identify small molecule agonists of the estrogen related receptor signaling pathway with the pleiotropic PPARgamma coactivator (PGC) from Tox21 10K library (AID 1224842); note: nearly all actives have a fitted effect of over 15% in size
Summary of the method: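 PGC/ERR reporter cell line, 2,000 cells per well, incubated 6 h at 37 C before 23 nL compound in DMSO was added. After 18 h at 37 C, One-Glo luminescence read following 30 min at room temperature.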

[11] = qHTS assay to identify small molecule agonists of the hypoxia (HIF-1) signaling pathway - cell viability counter screen (AID 1224844; calls by dose curve; note: nearly all actives have a fitted effect of over 50% in size)
Summary of the method: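 ME-180 HRE-bla cells, 2,000/well, 0.5% dialyzed FBS; 5 hr settle, 17 hr compound at 37C/5% CO2; CCF4-AM reporter read first, then CellTiter-Glo luminescence after 30 min RT.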

[12] = qHTS assay to identify small molecule agonists of H2AX (AID 1224845; active = well fitted activation curve with a large enough effect in the signal ratio in the repeat runs, not every such curve was filed as active; the % refers to the signal ratio)
Summary of the method: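 Wild-type CHO-K1 cells, plated overnight, exposed 3hr at 37C to 15 concentrations (0.76% DMSO final). Lysed, then HTRF anti-pH2AX (S139) cryptate and anti-H2AX-d2 antibodies, 24 hr room temperature; 665/620 nm emission read.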

[13] = target: Luciferin 4-monooxygenase (Photinus pyralis) (UniProt P08659); assay: qHTS assay to identify small molecule inhibitors of firefly luciferase (AID 1224835); note: nearly all actives have a fitted effect of over 25% in size; note: potency is the fitted concentration of half-maximal effect
Summary of the method: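 Biochemical qHTS: compounds run as interplate titrations against purified firefly enzyme, with D-luciferin and ATP each at its KM concentration. Light output recorded by CCD imaging.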

[14] = target: Thyrotropin receptor (Homo sapiens) (UniProt P16473); assay: qHTS assay to identify small molecule agonists of the thyroid stimulating hormone receptor (TSHR) signaling pathway (AID 1224843; calls by dose curve; note: nearly all actives have a fitted effect of over 45% in size)
Summary of the method: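 TSHR-HEK293 cells in agonist mode, 30 min room-temperature step, then cAMP measured by competitive HTRF (cAMP-d2 with anti-cAMP cryptate) after 1 h at room temperature. Tested at 15 concentrations in triplicate.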

[15] = qHTS assay to identify small molecule agonists of the retinoic acid receptor (RAR) signaling pathway (AID 1159553); note: potency is the fitted concentration of half-maximal effect
Summary of the method: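 Luminescence from a RARE-driven luciferase reporter in C3RL4 cells served as the read-out, measured after 30 min with detection reagent at room temperature. Compounds in DMSO were applied for 6 hr at 37 C following overnight seeding.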

[16] = qHTS assay to identify small molecule antagonists of the retinoic acid receptor (RAR) signaling pathway (AID 1159552; note: nearly all actives have a fitted effect of over 50% in size)
Summary of the method: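 Retinol signaling pathway inhibitors screened in C3RL4 RARE-luciferase reporter cells seeded overnight at 37 C, then compounds added with 1 uM (final) retinol as pathway substrate. After 6 hr at 37 C, luciferase luminescence read after 30 min at room temperature.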

[17] = qHTS assay to identify small molecule antagonists of the retinoid acid receptor (RAR) signaling pathway - cell viability counter screen (AID 1159551); note: nearly all actives have a fitted effect of over 35% in size
Summary of the method: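 Luminescent ATP quantitation (CellTiter-Glo) gave cell viability in C3RL4 cells exposed to test chemicals for 6 h at 37 C alongside 1 uM final retinol.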
% is set by controls: 0 for no effect and ±100 for the full control effect.

Luciferin 4-monooxygenase (Photinus pyralis), sequence (P08659 whole entry, looked up): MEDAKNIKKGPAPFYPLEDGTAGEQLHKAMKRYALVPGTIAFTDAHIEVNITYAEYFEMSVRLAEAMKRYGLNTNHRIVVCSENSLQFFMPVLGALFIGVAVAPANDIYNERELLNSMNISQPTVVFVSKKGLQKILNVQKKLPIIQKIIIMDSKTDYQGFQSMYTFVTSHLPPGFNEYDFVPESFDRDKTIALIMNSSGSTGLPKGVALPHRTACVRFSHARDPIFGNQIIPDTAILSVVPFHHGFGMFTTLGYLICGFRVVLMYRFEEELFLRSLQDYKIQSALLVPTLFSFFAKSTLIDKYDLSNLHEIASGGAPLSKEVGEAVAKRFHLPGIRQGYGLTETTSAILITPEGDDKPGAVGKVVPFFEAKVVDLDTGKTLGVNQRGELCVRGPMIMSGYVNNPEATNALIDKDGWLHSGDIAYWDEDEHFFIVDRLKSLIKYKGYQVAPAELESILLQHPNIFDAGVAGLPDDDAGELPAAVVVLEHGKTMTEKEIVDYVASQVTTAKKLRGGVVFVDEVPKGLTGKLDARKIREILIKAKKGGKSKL
Retinoic acid receptor RXR-alpha (Homo sapiens), sequence (P19793 whole entry, looked up): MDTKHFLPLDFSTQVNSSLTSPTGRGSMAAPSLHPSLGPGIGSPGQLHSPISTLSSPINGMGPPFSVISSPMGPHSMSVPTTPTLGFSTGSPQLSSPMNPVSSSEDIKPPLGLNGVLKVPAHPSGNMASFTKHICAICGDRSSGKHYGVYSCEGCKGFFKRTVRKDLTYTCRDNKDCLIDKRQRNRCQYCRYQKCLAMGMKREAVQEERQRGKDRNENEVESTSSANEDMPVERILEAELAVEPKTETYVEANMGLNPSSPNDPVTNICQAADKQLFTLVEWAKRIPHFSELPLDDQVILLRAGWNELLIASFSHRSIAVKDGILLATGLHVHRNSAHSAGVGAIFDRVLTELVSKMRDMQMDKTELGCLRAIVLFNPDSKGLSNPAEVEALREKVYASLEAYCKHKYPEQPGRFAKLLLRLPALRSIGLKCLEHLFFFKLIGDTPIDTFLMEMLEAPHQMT
Thyrotropin receptor (Homo sapiens), sequence (P16473 whole entry, looked up): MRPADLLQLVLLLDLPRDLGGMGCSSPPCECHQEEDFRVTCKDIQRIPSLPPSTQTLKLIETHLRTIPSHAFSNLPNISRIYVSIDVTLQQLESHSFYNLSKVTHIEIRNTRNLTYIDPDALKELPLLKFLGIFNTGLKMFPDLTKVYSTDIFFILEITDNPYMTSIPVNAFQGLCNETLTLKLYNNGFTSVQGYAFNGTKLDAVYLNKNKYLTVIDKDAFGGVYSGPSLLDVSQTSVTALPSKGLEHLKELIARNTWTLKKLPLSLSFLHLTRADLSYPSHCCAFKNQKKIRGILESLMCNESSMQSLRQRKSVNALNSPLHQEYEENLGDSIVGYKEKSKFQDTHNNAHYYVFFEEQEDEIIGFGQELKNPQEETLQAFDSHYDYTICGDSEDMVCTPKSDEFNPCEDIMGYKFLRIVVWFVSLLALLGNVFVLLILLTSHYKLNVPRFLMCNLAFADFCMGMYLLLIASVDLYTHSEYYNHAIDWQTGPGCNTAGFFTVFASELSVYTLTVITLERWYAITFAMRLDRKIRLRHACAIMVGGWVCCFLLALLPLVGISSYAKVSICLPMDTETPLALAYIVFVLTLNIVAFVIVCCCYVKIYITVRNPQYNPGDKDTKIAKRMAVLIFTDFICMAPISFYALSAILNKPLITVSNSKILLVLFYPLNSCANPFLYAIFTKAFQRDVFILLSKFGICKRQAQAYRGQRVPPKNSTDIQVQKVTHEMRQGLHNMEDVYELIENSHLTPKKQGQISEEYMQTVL
Nuclear receptor subfamily 1 group I member 3 (Homo sapiens), sequence (Q14994 whole entry, looked up): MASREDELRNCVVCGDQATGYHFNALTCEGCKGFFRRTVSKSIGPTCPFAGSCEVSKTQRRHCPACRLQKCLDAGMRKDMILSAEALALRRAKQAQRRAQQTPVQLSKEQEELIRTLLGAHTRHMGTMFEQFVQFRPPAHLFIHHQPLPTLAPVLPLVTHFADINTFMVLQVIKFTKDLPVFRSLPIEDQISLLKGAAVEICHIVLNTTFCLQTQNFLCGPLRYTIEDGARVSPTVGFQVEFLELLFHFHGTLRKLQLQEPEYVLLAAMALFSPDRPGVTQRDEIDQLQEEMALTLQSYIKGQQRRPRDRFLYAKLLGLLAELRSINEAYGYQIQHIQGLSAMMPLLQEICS

Cc1cc(Cl)c(C)cc1Cl
inactive: Potency [1] | outcome [2] | Potency [3] | Potency [4] | Potency [5] | outcome [6] | Potency [7] | outcome [8] | Potency [9] | outcome [10] | outcome [11] | outcome [12]

Brc1ccc(-c2ccccc2)cc1
active: Potency [13] 35.5 µM
inactive: Potency [1] | outcome [2] | Potency [3] | Potency [4] | Potency [5] | outcome [6] | Potency [7] | outcome [8] | Potency [14] | outcome [11]

CCOC(=O)c1ncn2c1CN(C)C(=O)c1cc(F)ccc1-2
inactive: Potency [1] | outcome [2] | Potency [3] | Potency [13] | Potency [4] | Potency [5] | Potency [14] | outcome [11] | outcome [12]

CC(=C(CCOC(=O)C(C)C)SSC(CCOC(=O)C(C)C)=C(C)N(C=O)Cc1cnc(C)nc1N)N(C=O)Cc1cnc(C)nc1N
inactive: Potency [1] | outcome [2] | Potency [15] | Potency [3] | Potency [13] | Potency [4] | Potency [5] | outcome [6] | Potency [7] | outcome [8] | Potency [9] | outcome [10] | Potency [14] | outcome [11] | outcome [12]

N[C@@H](CCC(=O)N[C@@H](CS)C(=O)NCC(=O)O)C(=O)O
inactive: activation [1] 2.72% [at 15.8 µM] | activity change, negative = cytotoxicity [2] -1.04% [at 15.8 µM] | activity, negative = inhibition [16] 29.9% [at 19 µM] | Potency [15] | viability change, negative = cytotoxic [4] 2.39% [at 19 µM] | activity change, negative = cytotoxicity [5] 7.5% [at 19 µM] | viability change, negative = cytotoxic [8] 15.7% [at 19 µM] | activation [14] 2.71% [at 19 µM] | activity change, negative = cytotoxicity [11] 2.76% [at 15.8 µM] | activation (H2AX phosphorylation) [12] -1.53% [at 31.6 µM]

Cc1c(I)c(=O)n(-c2ccccc2)n1C
inactive: Potency [1] | outcome [2] | Potency [3] | Potency [4] | Potency [5] | outcome [6] | Potency [7] | Potency [9] | outcome [10] | Potency [14] | outcome [11] | outcome [12]

C#CC(C)N(C)C(=O)Nc1ccc(Cl)cc1 (stereo not drawn)
active: Potency [15] 38.5 µM | Potency [13] 63.2 µM
inactive: Potency [1] | outcome [17] | outcome [16] | Potency [4] | Potency [5] | outcome [6] | Potency [9] | outcome [10] | outcome [11] | outcome [12]

CC(=O)NCc1c(I)c(NC(C)=O)c(I)c(C(=O)O)c1I
inactive: Potency [1] | outcome [2] | Potency [3] | Potency [13] | Potency [4] | Potency [5] | outcome [6] | Potency [7] | outcome [8] | Potency [9] | outcome [10] | Potency [14] | outcome [11] | outcome [12]

O=C(O)Cc1cn(-c2ccccc2)nc1-c1ccc(Cl)cc1
inactive: Potency [1] | outcome [2] | Potency [3] | Potency [13] | Potency [4] | Potency [5] | outcome [6] | Potency [7] | outcome [8] | Potency [14] | outcome [11] | outcome [12]

O=C(O)Cc1ccc(Cl)cc1Cl
inactive: Potency [1] | outcome [2] | outcome [16] | Potency [13] | Potency [4] | Potency [5] | outcome [8] | Potency [14] | outcome [11] | outcome [12]

BrCCCCCBr
inactive: Potency [1] | outcome [2] | Potency [3] | Potency [13] | Potency [4] | Potency [5] | outcome [6] | Potency [9] | outcome [10] | outcome [11] | outcome [12]

CC(=O)/C=C/C1C(C)=CCC(C)C1(C)C (stereo not drawn)
inactive: Potency [1] | outcome [2] | outcome [16] | Potency [3] | Potency [13] | Potency [4] | Potency [5] | outcome [6] | Potency [7] | outcome [8] | Potency [9] | outcome [10] | Potency [14] | outcome [11] | outcome [12]

CCOCCOC(=O)/C=C/c1ccc(OC)cc1
inactive: Potency [1] | outcome [2] | outcome [16] | Potency [4] | Potency [5] | outcome [6] | outcome [8] | outcome [11] | outcome [12]

c1ccc2c(c1)ccc1c3ccccc3ccc21
active: Potency [15] 3.94 µM
inactive: Potency [1] | outcome [2] | outcome [16] | Potency [3] | Potency [4] | Potency [5] | outcome [6] | Potency [14] | outcome [11]

NCCN1CCOCC1
inactive: Potency [1] | outcome [2] | outcome [16] | Potency [3] | Potency [4] | Potency [5] | outcome [11] | outcome [12]

COCCOCCOCCOCCO
inactive: Potency [1] | outcome [2] | Potency [3] | Potency [13] | Potency [4] | Potency [5] | outcome [6] | Potency [14] | outcome [11] | outcome [12]

Cc1ccc(S(=O)(=O)O)c(C)c1
inactive: Potency [1] | outcome [2] | Potency [3] | Potency [13] | Potency [4] | Potency [5] | outcome [6] | outcome [8] | Potency [9] | outcome [10] | Potency [14] | outcome [11] | outcome [12]
